A short description of experiment [1]: Wnt pathway potentiators raising nuclear beta-catenin – imaging, WNT3A-conditioned medium, mouse C2C12, NPC library, primary screen (AID 1117326; in the data active = nuclear beta-catenin stimulation mostly above about 4.2%, no sharp cut-off; inactive = mostly below about 10%). The following applies: stronger effect = higher value.
Experiment [2] is described as follows: stimulators of insulin release from INS-1E, primary screen, cell-based, 5 mM glucose, NPC library (AID 1117329;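 active = compound raises insulin release from rat beta cells at 5 mM glucose, no numeric limit stated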). The following applies: rat INS-1E insulin secretion, at 10 µM, stronger effect = higher value.
Experiment [3] is described as follows: growth inhibition of GSK3B-pretreated HCT116 cells – cell-based, CellTiter-Glo, 0.2 to 20 µM (AID 1117336;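 active = compounds lowering colon cancer cell viability after pretreatment blocking the GSK3B kinase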). The following applies: HCT116 viability after GSK3B inhibitor, at 20 µM, stronger effect = higher value. In general terms: In ATP-based viability assays light output follows the ATP content of the culture.
Experiment [4] is described as follows: inhibition of endothelial tube formation, primary screen, imaging, VEGF stimulated, CD31 staining, tube area, NPC library (AID 1117340;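 active = compound that reduces growth-factor-driven endothelial tube area in a mixed cell culture, no cutoff stated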). The note with it: VEGF-stimulated ADSC/ECFC co-culture, at 10 µM, stronger effect = higher value.
The nature of experiment [5]: GLP1 release stimulators, primary, NCI-H716, NPC library (AID 1117341). The note with it: NCI-H716 cells, at 10 µM, stronger effect = higher value.
Experiment [6] is described as follows: HCT116 colon cancer cell growth inhibition, primary screen, CellTiter-Glo luminescence, NPC library (AID 1117342;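 active = compounds that lower survival of HCT116 colon cancer cells in the luminescence readout, no numeric limit stated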). The note with it: at 20 µM (top of the series).
Experiment [7] in a line: reduced SW480 viability measured with CellTiter-Glo, NPC library, primary (AID 1117343;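 active = compounds that lower viability of the colon cancer cells in the luminescence readout, with no numeric limit stated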). The note with it: CellTiter-Glo luminescence; at 20 µM (top of the series).
A short description of experiment [8]: NPC library primary testing for decreased DLD-1 cell viability via CellTiter-Glo (AID 1117346;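 active = compounds that lower survival of DLD-1 colon cancer cells in the luminescence readout, no cutoff given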). The following applies: DLD-1 viability, CellTiter-Glo luminescence; at 20 µM (top of the series).
The nature of experiment [9]: viability loss with induced miR-34 in A549 – imaging, A549 dox-inducible miR-34, nuclei and caspase counts, primary screen (AID 1347080;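 active = compounds whose cell count with miR-34 switched on is under 0.7 times the count with it off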). The following applies: A549 miR-34 inducible, Hoechst nuclei count, 48 h.
Experiment [10] can be described thus: MELAS cybrid and Rieske KO viability enhancers – cell-based, MELAS cybrids, Rieske KO mouse fibroblasts, CellTiter-Glo, primary screen (AID 1508586;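 active = mean z-score across replicates of 1.96 or higher in either the MELAS or the Rieske mutant cell line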;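 also: z relative to plate mean and SD of compound and empty wells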). The following applies: low glucose.
Experiment [11] is described as follows: compounds altering viability of human ES cells (AID 493140; call rule not given here;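 also: cells exposed to compounds for four days before counting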). The following applies: human embryonic stem cell survival screen; stronger effect = higher value.
The nature of experiment [12]: P. berghei load reduction in hepatocytes – cell-based, HepG2, luciferase luminescence, HepG2 viability, primary screen (AID 624349; in the data active = parasite load remaining mostly below about 12%, no sharp cut-off; inactive = mostly above about 10%;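 also: 100% = mean of DMSO negative control wells on the same plate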). The following applies: P. berghei liver stage in HepG2, luciferase luminescence, concentration not given here; parasite load remaining: stronger effect = lower value; viability: measured here: HepG2 viability without parasites.
Experiment [13] can be described thus: galactose survival enhancers in mitochondrial complex I cybrids – cell-based, galactose medium, ATP luminescence, primary screen (AID 1645843;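 active = z-score of at least 1.8 in each of two replicates, scored against plate mean and spread of sample wells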;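 also: positive z means more ATP and so rescue of galactose-driven cybrid death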). The following applies: complex I mutant cybrid cells, 72 h, stronger effect = higher value.
[14] abbreviates: stronger effect = lower value, cell number ratio, induced over uninduced.
The mark [15] stands for this setting: measured here: relative caspase fold change +Dox/-Dox.
Where [16] appears, read: measured here: total cells with miR-34 induction, stronger effect = lower value.
The mark [17] stands for this setting: measured here: total cells without miR-34 induction.
[18] abbreviates: MELAS cybrid survival, CellTiter-Glo 48 h, stronger effect = higher value.
[19] abbreviates: Rieske KO mouse fibroblast survival, CellTiter-Glo 72 h.

“And” between values parts separate entries of the source, which are not always exact repeats. Equal entries are not always repeated. The source made the active and inactive calls.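 The calls were made as follows, unless noted: active = compound raises GLP1 secretion from the human gut endocrine cells, with no numeric limit stated; inactive = the rest.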

As to `COC(=O)[C@@H](N)CCCN/C(N)=N/[N+](=O)[O-]`, the nuclear beta-catenin stimulation in experiment [1] (at 10 µM) is -0.9% (inactive); in [1] (stimulation, at 2 µM), -2.6%. Besides, the insulin secretion stimulation in experiment [2] was 0.95% (inactive). Further, the viability decrease in [3] is 23.3% (inactive). Besides, in experiment [4], the tube area decrease was -8.8% (inactive). Further, the GLP1 secretion stimulation in experiment [5] is 0.9% (inactive). Besides, the inhibition of viability in experiment [6] is 1.7% (inactive). The figures for the viability decrease (inhibition) in experiment [7] and in experiment [8] were -10.3% (inactive) and -0.3% (inactive), respectively. The fold change is 0.947 (inactive) in experiment [9] (setting [14]) and 0.639 in [9] (setting [15]). Further, the values for the cell count in experiment [9] (setting [16]) and in [9] (setting [17]) were 5570 and 5890, respectively.

As to `Cc1cccc(Cc2cnc[nH]2)c1C`, the nuclear beta-catenin stimulation is 7.4% (inactive) in [1] (at 10 µM) and 8.1% in [1] (stimulation, at 2 µM). The insulin secretion stimulation in experiment [2] is 0.4% (inactive). Besides, in experiment [3], the viability decrease was -41.9% (inactive). In addition, in experiment [4], the tube area decrease was 15.5% (inactive). Further, the GLP1 secretion stimulation in experiment [5] was 4.1% (inactive). Also, the inhibition of viability in experiment [6] is 4.37% (inactive). The viability decrease (inhibition) in experiment [7] was -5.1% (inactive); in experiment [8], -9.9% (inactive). Further, the fold change is 0.969 (inactive) in [9] (stronger effect = lower value) and 0.529 in [9] (setting [15]). Besides, the figures for the cell count in experiment [9] (setting [16]) and in [9] (setting [17]) were 7080 and 7310, respectively. In addition, the z-score in experiment [10] (setting [18]) was 0.317 (inactive); in [10] (setting [19]), -0.228.

For `ClC1=C(Cl)C2(Cl)C(CBr)CC1(Cl)C2(Cl)Cl` (configuration not stated), the nuclear beta-catenin stimulation was 1.7% (inactive) in [1] (at 10 µM) and 5.3% in experiment [1] (stimulation, at 2 µM). In experiment [2], the insulin secretion stimulation is 0.2% (inactive). The GLP1 secretion stimulation in experiment [5] was 16.3% (inactive).

Broadly, the viability is a read-out of living cells in per cent, often relative to untreated cells. Take `CCNCC(O)c1cccc(O)c1` (configuration not stated): the survival in [11] is 9.33 (inactive). Moreover, in experiment [12], the parasite load remaining was 95% (inactive). Further, the viability in experiment [12] worked out at 69.4%. The nuclear beta-catenin stimulation in experiment [1] (at 10 µM) is -1.1% (inactive); in experiment [1] (stimulation, at 2 µM), 2.2%. Also, in [2], the insulin secretion stimulation is 0.6% (inactive). Further, the viability decrease in [3] was -11.3% (inactive). In addition, in experiment [4], the tube area decrease was 0.2% (inactive). In experiment [5], the GLP1 secretion stimulation is -2.7% (inactive). Besides, the inhibition of viability in [6] is 1.7% (inactive). Also, the results for the viability decrease (inhibition) in experiment [7] and in experiment [8] were 15.1% (inactive) and -2.7% (inactive), respectively. The values for the fold change in [9] (setting [14]) and in experiment [9] (setting [15]) were 0.936 (inactive) and 0.593, respectively. The cell count in experiment [9] (setting [16]) stood at 9690; in [9] (setting [17]) it was 10400. Also, the z-score in [10] (setting [18]) was 0.575 (inactive); in experiment [10] (setting [19]) it was 0.102.

For `Clc1cccc(N2CCNCC2)c1`, the nuclear beta-catenin stimulation is 1% (inactive) in [1] (at 10 µM) and 0.1% in experiment [1] (stimulation, at 2 µM). The insulin secretion stimulation in experiment [2] was 3.9% (inactive). For the same molecule, the viability decrease in experiment [3] was 15% (inactive). Besides, in experiment [4], the tube area decrease was 3.3% (inactive). For the same molecule, the GLP1 secretion stimulation in [5] is 6.5% (inactive). Further, the inhibition of viability in [6] is 10.8% (inactive). For the same molecule, the viability decrease (inhibition) in experiment [7] is 68.5% (active); in experiment [8], 26.4% (inactive).

For the molecule `C#C[C@]1(O)CC[C@H]2[C@@H]3CCC4=CC(=O)CCC4=C3C=C[C@@]21CC`, the parasite load remaining in experiment [12] was 55.7% (inactive). Also, the viability in [12] was 102%. The nuclear beta-catenin stimulation in experiment [1] (at 10 µM) was -0.6% (inactive); in experiment [1] (stimulation, at 2 µM), 0.3%. The insulin secretion stimulation in experiment [2] was 0.7% (inactive). For the same molecule, in experiment [3], the viability decrease is 14.5% (inactive). In addition, in [4], the tube area decrease is 41.9% (active). The GLP1 secretion stimulation in experiment [5] was 2.8% (inactive). Moreover, the inhibition of viability in experiment [6] is 26.1% (inactive). In addition, the viability decrease (inhibition) is 16% (inactive) in experiment [7] and -9.5% (inactive) in experiment [8]. In addition, the fold change in [9] (stronger effect = lower value) was 0.886 (inactive); in experiment [9] (setting [15]), 1.01. Moreover, the cell count turned out to be 9780 in experiment [9] (setting [16]) and 11000 in [9] (setting [17]). The z-score was 0.0912 (inactive) and 0.694 (inactive) in [10] (setting [18]); 0.385 and 1.43 in experiment [10] (setting [19]); 0.24 (inactive) in experiment [13].

Source of the values: PubChem BioAssay.
